In PubChem BioAssay (NCATS):
Inconclusive results are not listed. Values without a mark were called inactive. Calls of active or inactive are those of the source. Calls follow the shape of the dose curve; as a rule, active = well fitted inhibition curve with a large enough effect; inconclusive = small, poorly fitted or top-dose-only effect; inactive = flat fitted curve, though single readings scatter.

target: Calcium and integrin-binding protein 1 (Homo sapiens) (UniProt Q99828); assay: Primary qHTS for Identification of Calcium Integrin Binding Protein 1 (CIB1) Competitor (AID 1508620); conditions: CIB1-GST / FITC-alphaIIb peptide fluorescence polarization; series mostly up to 114 µM; activity change, negative = inhibition: at the top concentration;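 also: GST tagged CIB1 binding a fluorescein labelled alphaIIb integrin peptide tracer; top concentration of the series differs between compounds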
In short: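 Fluorescence polarization competition: CIB1-GST (1 uM final) preincubated with compound 15 min at room temperature, then FITC-labeled alphaIIb peptide (100 nM final) added for another 15 min. Polarization read at Ex 480/Em 540.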
% is scaled to controls: 0 for no effect and ±100 for the full control effect.

Chain of Calcium and integrin-binding protein 1 (Homo sapiens) (Q99828 whole entry, looked up): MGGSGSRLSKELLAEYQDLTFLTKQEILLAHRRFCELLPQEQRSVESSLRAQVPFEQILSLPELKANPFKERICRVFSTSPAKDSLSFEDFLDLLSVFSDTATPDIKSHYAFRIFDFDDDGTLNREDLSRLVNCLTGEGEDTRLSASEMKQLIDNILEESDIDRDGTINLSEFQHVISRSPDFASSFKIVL

SMILES	activity change, negative = inhibition	Potency
Cc1ccc(OCCn2c(CCNC(=O)c3cc([N+](=O)[O-])ccc3[N+](=O)[O-])nc3ccccc32)cc1	3.6%	–
O=C(Nc1ccc(Cl)nc1)Nc1nnc(-c2ccncc2)s1	3.56%	–
Cc1ccc(NC(=O)CSc2nnc(-c3cccc([S+](=O)([O-])N4CCCC4)c3)n2-c2c(C)cccc2C)cc1	3.04%	–
Cc1cc(C)nc(NC(=S)N2CCN(c3cc(Cl)c(Cl)c(Cl)c3)CC2)c1	5.25%	–
Cc1nc2ccc(Nc3nc(Nc4c(C)cc(C=CC#N)cc4C)nc4nc[nH]c34)cc2s1	-15.5%	–
COc1cc(F)c(S(=O)(=O)N2CCN(S(=O)(=O)c3ccc(N)cc3)CC2)c(F)c1	-0.56%	–
FC(F)(F)c1cccc(-c2nc(NCc3ccc(-c4ccnc(C(F)(F)F)c4)cc3)c3ccccc3n2)c1	2.02%	–
O=C1Nc2ccccc2/C1=C\c1cc(F)c(O)c(F)c1	-4.14%	–
Cc1cc(C)nc(NC(=S)N2CCN(c3cccc(S(C)=O)c3)CC2)c1 (stereo not given)	-26.6%	–
CNc1oc(-c2ccc(F)cc2)nc1C#N	-0.387%	–
COc1ccc(C2Nc3ccccc3C(=O)N2Cc2cccc(Cl)c2)cc1COc1ccc(NC(C)=O)cc1 (stereo not given)	0.359%	–
Cc1cccc(C)c1-n1c(SCC(=O)Nc2ccc(C(=O)O)cc2)nnc1-c1ccc([S+](=O)([O-])N2CCCC2)cc1	-16.2%	–
COc1ccc(-c2nnc3n2N=C(c2ccccc2OC)CS3)cc1	-2.62%	–
O=S1(=O)N=C(Oc2ccccc2Br)c2ccccc21	-1.04%	–
Cc1noc(C)c1-c1ccc(Nc2nc(-c3ccncc3)nc3ccccc23)cc1F	14.7%	–
c1cncc(-c2ccc(CNc3nc(C4CCCC4)nc4ccccc34)cc2)c1	6.46%	–
COc1ccc(C2c3c(ncn(CCN4CCOCC4)c3=N)Oc3ccc4ccccc4c32)cc1OC (stereo not given)	6.83%	–
COc1ccc(-c2nnc3n2N=C(c2ccccc2OC)CS3)c(OC)c1	-0.164%	–
COc1cccc(NC(=S)N2CCN(c3cccc(C(F)(F)F)n3)CC2)n1	3.17%	–
COc1cccc(C2c3c(ncn(CCN4CCOCC4)c3=N)Oc3ccc4ccccc4c32)c1 (stereo not given)	-0.37%	–

SMILES	activity change, negative = inhibition	Potency
CCCCN(C)C(=O)Cn1nc(-c2cncnc2)ccc1=O	-0.916%	–
O=[S+]([O-])(Nc1ccccc1)c1ccc(NCc2cccc(C(F)(F)F)c2Cl)cc1	2.94%	–
O=C(Nc1ccc(Cl)c(C(F)(F)F)c1)Nc1nnc(-c2ccncc2)s1	–	inactive
COc1cc(F)c(S(=O)(=O)N2CCN(S(=O)(=O)c3ccc(NC(C)=O)cc3)CC2)c(F)c1	-4.81%	–
Cc1cc2c(s1)c1cnn(Cc3ccc(C(F)(F)F)cc3F)c(=O)c1n2C	1.77%	–
O=C1Nc2ccccc2/C1=C\c1ccc(C(=O)O)cc1	-6.69%	–
Fc1ccc(Nc2cc(-c3ccccc3)nc(-c3ccncc3)n2)cc1F	5.17%	–
CN(C)CCNc1ncnc2ccc(-c3ccc4c(c3)OCO4)cc12	3.94%	–
CC(=O)Nc1sc2c(c1-c1ccc3c(c1)OCCO3)CCNC2	3.07%	–
O=C(Cc1ccc(Cl)c(Cl)c1)Nc1ccc([S+](=O)([O-])Nc2cccc([N+](=O)[O-])c2)cc1	-8.85%	–
CCOC(=O)/C=C/c1cc(F)c(S(=O)(=O)N2CCN(S(=O)(=O)c3ccc4c(c3)OCCO4)CC2)cc1F	4.97%	–
COc1cccc(C2c3c(ncn(-c4ccccc4C)c3=N)Oc3ccc4ccccc4c32)c1 (stereo not given)	5.84%	–
Cc1ccc2nc3sc(C(=O)Nc4ccncc4)cc3cc2c1	-1.51%	–
COc1ccc(C2Nc3ccccc3C(=O)N2Cc2ccccc2C(F)(F)F)cc1COc1ccc(NC(C)=O)cc1 (stereo not given)	3.79%	–
CC1=C(C(=O)Nc2ccon2)C(c2ccccc2Br)N=C(Nc2nc3ccccc3o2)N1 (stereo not given)	-0.654%	–
O=C(Nc1ccc(-c2cn[nH]c2)cc1)Nc1nnc(-c2ccncc2)s1	-3.7%	–
COc1cccc(NC(=S)N2CCN(c3cccc(Cl)c3Cl)CC2)n1	9.58%	–
CC(=O)c1c(C)[nH]c(C(=O)Nc2ccc(OCCCN(C)C)c(S(=O)(=O)Nc3ccc(Br)cc3)c2)c1C	-8.33%	–
Cc1cc(C)n2ncc(C(=O)NCc3ccco3)c2n1	-9.66%	–
COc1cc(NS(=O)(=O)c2ccc(C)cc2)c2ncccc2c1	-2.95%	–
